Experiments:
[1] = target: Homeodomain-interacting protein kinase 3 (Homo sapiens) (UniProt Q9H422); settings: at 10 µM
[2] = target: T1, Serine/threonine-protein kinase haspin (Homo sapiens) (UniProt Q8TF76); settings: at 1 µM
T1 sequence (whole entry): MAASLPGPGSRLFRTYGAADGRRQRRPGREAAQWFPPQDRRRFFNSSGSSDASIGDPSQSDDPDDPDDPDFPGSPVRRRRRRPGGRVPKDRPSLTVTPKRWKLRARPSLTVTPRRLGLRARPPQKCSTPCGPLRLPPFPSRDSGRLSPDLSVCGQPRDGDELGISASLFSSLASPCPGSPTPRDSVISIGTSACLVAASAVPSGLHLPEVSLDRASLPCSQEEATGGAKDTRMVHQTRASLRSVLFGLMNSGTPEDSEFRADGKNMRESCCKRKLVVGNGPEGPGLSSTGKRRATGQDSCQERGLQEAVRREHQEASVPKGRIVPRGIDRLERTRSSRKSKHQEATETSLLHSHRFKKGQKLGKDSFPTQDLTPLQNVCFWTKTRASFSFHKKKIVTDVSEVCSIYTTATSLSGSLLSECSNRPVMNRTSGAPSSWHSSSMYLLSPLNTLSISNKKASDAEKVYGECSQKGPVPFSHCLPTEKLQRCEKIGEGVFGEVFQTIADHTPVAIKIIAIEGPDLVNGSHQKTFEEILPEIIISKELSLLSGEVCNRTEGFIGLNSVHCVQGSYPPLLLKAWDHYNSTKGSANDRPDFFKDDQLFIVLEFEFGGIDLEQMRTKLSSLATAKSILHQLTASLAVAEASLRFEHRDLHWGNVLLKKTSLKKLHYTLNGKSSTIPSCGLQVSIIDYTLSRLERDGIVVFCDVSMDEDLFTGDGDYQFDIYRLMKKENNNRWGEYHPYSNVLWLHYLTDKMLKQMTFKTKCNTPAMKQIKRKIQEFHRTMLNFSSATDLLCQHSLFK

[3] = target: T1, Serine/threonine-protein kinase haspin (Homo sapiens); settings: at 10 µM
[4] = target: Tyrosine-protein kinase HCK (Homo sapiens) (UniProt P08631); settings: at 1 µM
[5] = target: Tyrosine-protein kinase HCK (Homo sapiens) (UniProt P08631); settings: at 10 µM
[6] = target: Insulin-like growth factor 1 receptor (Homo sapiens) (UniProt P08069); settings: at 1 µM
[7] = target: Insulin-like growth factor 1 receptor (Homo sapiens) (UniProt P08069); settings: at 10 µM
[8] = target: T2, Protein kinase C zeta type (Homo sapiens) (UniProt Q05513); settings: at 10 µM
T2 sequence (whole entry): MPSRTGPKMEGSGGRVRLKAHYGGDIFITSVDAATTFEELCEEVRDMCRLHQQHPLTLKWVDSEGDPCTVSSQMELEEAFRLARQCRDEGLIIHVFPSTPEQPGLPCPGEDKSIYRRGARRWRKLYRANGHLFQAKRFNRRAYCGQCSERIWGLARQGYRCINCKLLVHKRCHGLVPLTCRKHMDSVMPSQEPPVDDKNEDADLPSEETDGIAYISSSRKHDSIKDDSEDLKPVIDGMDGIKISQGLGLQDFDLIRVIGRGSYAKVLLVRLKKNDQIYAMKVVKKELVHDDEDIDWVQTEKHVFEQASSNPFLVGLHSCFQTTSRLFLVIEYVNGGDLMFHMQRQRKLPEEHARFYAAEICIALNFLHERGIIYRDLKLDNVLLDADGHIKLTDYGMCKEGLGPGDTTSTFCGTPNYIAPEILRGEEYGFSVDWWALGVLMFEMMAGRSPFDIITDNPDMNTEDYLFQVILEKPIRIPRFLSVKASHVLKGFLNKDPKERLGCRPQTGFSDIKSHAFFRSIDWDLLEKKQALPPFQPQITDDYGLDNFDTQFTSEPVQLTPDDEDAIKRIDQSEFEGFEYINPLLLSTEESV

[9] = target: Protein kinase C eta type (Homo sapiens) (UniProt P24723); settings: at 1 µM
[10] = target: Protein kinase C eta type (Homo sapiens) (UniProt P24723); settings: at 10 µM
[11] = target: T3, Serine/threonine-protein kinase D1 (Homo sapiens) (UniProt Q15139); settings: at 1 µM
T3 sequence (whole entry): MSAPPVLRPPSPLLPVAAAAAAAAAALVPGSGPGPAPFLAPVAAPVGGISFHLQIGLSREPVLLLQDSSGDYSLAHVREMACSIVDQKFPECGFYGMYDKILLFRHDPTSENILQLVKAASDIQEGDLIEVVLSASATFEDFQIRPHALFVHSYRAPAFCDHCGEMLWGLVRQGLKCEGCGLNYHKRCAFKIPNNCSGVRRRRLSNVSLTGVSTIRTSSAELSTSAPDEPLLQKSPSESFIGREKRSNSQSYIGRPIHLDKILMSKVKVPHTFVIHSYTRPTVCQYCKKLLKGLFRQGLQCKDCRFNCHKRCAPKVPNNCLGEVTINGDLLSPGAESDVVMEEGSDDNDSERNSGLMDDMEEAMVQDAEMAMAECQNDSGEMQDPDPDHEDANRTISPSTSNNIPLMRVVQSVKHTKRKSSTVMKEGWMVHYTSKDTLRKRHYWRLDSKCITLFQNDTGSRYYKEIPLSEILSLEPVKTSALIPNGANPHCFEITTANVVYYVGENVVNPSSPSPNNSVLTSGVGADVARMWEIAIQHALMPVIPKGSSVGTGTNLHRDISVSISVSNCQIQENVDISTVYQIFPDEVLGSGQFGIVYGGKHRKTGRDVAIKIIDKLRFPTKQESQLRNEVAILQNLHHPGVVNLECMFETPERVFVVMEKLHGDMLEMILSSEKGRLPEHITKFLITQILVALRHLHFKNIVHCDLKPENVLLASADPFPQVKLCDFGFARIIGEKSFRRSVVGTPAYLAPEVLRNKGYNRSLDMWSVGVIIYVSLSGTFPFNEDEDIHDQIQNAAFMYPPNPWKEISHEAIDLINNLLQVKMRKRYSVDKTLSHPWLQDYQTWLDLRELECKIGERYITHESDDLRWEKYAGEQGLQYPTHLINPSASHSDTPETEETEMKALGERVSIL

[12] = target: T3, Serine/threonine-protein kinase D1 (Homo sapiens); settings: at 10 µM
[13] = target: T4, Serine/threonine-protein kinase D2 (Homo sapiens) (UniProt Q9BZL6); settings: at 10 µM
T4 sequence (whole entry): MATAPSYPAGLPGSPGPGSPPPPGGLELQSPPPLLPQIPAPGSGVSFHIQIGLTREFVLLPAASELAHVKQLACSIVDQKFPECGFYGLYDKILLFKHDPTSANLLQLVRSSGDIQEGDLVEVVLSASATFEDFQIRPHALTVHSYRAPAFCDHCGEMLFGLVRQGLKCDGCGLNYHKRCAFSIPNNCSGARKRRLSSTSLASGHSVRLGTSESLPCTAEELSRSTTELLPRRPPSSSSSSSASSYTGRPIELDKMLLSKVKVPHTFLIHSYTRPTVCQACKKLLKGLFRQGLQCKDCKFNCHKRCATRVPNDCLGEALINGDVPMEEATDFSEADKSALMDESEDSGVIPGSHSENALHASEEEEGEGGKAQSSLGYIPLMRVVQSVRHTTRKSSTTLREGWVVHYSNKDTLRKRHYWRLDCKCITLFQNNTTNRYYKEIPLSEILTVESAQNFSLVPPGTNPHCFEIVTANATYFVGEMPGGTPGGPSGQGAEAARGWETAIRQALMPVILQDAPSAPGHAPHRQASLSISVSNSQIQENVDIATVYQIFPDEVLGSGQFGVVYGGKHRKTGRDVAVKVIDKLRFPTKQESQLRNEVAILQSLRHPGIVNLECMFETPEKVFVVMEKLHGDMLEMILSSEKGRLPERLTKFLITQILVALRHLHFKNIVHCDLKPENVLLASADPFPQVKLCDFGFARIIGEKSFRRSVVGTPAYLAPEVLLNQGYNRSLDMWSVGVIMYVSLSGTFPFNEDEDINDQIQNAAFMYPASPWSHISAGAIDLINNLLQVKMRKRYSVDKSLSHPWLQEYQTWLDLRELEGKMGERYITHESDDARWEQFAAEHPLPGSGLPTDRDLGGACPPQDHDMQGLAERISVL

[14] = target: Tyrosine-protein kinase HCK (Homo sapiens) (UniProt P08631); settings: at 10 µM; remark: listed apart in the source
[15] = target: T5, Protein kinase C iota type (Homo sapiens) (UniProt P41743); settings: at 1 µM
T5 sequence (whole entry): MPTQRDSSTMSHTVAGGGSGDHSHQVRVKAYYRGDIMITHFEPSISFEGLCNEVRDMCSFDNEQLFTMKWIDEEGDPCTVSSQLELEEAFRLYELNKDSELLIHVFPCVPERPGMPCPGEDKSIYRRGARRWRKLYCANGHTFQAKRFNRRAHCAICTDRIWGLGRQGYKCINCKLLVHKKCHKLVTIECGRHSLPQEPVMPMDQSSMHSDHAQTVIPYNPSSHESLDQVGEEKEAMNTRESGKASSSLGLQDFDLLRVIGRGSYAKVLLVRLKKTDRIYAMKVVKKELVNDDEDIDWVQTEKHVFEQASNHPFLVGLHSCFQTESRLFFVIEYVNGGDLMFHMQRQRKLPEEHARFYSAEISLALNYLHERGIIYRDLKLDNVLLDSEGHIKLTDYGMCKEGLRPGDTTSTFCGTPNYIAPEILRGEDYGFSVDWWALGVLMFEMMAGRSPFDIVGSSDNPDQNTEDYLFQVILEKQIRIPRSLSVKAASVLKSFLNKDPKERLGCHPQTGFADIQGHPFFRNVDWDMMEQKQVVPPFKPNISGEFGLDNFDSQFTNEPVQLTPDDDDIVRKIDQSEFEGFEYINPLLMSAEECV

[16] = target: T5, Protein kinase C iota type (Homo sapiens); settings: at 10 µM
[17] = target: T4, Serine/threonine-protein kinase D2 (Homo sapiens); settings: at 1 µM
[18] = target: Tyrosine-protein kinase HCK (Homo sapiens) (UniProt P08631); settings: at 1 µM; remark: listed apart in the source
[19] = target: Protein kinase C theta type (Homo sapiens) (UniProt Q04759); settings: at 1 µM
[20] = target: Protein kinase C theta type (Homo sapiens) (UniProt Q04759); settings: at 10 µM

Sequence of Tyrosine-protein kinase HCK (Homo sapiens) (P08631 2-526 limits assumed): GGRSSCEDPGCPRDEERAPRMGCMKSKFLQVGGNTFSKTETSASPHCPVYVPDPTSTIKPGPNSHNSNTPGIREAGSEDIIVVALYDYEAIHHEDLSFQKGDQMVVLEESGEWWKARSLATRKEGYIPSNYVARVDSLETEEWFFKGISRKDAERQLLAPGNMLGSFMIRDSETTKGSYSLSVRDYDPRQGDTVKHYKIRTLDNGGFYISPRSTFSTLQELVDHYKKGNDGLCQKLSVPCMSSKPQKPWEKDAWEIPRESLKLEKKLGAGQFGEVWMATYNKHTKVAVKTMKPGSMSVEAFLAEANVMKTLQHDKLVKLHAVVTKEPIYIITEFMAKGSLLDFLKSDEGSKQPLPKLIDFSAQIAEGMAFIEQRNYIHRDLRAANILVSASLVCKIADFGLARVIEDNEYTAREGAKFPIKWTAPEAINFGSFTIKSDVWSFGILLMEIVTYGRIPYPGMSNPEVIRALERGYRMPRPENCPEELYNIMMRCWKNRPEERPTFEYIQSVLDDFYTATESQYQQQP
Sequence of Insulin-like growth factor 1 receptor (Homo sapiens) (P08069 31-736 limits assumed): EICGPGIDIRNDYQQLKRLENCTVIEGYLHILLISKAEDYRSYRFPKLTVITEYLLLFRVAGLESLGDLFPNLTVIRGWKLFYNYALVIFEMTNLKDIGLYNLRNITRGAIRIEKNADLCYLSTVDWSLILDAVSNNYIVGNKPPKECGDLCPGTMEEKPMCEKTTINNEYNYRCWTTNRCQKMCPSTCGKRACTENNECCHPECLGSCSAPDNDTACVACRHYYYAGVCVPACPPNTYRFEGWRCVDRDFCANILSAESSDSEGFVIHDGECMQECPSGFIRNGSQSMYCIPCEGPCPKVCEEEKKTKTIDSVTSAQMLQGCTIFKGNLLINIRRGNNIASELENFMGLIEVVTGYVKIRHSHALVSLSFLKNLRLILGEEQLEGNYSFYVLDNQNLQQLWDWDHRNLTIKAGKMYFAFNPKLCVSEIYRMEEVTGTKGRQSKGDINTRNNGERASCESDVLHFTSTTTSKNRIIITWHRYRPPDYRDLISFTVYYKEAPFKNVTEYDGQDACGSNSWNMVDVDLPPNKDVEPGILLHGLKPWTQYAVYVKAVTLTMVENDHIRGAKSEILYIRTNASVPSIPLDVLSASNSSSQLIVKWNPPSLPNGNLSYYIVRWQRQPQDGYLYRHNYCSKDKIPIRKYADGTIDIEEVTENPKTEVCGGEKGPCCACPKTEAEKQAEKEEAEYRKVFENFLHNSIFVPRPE
Sequence of Insulin-like growth factor 1 receptor (Homo sapiens) (P08069 741-1367 limits assumed): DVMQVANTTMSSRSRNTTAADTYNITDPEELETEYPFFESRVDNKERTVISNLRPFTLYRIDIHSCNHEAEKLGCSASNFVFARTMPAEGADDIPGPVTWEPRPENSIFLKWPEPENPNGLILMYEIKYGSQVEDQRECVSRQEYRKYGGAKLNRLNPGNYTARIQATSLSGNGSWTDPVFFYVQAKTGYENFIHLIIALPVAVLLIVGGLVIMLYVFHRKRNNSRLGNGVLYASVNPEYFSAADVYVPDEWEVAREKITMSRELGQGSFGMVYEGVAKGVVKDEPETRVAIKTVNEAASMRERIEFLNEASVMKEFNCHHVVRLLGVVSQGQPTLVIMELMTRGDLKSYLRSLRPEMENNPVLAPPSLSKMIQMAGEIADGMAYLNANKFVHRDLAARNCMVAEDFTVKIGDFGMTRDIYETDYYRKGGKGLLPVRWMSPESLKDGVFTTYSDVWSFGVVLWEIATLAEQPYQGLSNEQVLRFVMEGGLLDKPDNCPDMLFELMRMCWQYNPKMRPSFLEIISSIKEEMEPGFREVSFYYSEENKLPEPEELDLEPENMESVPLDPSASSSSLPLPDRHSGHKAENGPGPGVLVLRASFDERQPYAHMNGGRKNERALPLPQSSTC
Sequence of Protein kinase C theta type (Homo sapiens) (Q04759 whole entry, looked up): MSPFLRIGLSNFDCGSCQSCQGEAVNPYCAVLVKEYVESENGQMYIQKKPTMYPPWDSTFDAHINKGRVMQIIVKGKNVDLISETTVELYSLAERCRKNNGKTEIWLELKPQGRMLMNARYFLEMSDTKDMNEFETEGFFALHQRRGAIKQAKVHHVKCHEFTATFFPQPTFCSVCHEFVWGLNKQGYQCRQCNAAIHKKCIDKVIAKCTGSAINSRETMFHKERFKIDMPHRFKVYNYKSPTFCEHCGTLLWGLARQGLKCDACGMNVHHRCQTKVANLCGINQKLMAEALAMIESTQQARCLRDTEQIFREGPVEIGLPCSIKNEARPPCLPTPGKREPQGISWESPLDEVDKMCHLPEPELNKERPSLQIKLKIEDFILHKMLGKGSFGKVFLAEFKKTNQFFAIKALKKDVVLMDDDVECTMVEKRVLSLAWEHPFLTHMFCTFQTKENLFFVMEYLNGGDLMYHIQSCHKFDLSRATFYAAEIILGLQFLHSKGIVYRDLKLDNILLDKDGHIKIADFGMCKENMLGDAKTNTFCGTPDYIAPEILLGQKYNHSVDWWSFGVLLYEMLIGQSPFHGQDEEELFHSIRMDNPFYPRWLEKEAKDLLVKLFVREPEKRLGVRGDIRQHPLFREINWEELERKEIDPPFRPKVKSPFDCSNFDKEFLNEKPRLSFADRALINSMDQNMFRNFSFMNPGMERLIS
Sequence of Protein kinase C eta type (Homo sapiens) (P24723 whole entry): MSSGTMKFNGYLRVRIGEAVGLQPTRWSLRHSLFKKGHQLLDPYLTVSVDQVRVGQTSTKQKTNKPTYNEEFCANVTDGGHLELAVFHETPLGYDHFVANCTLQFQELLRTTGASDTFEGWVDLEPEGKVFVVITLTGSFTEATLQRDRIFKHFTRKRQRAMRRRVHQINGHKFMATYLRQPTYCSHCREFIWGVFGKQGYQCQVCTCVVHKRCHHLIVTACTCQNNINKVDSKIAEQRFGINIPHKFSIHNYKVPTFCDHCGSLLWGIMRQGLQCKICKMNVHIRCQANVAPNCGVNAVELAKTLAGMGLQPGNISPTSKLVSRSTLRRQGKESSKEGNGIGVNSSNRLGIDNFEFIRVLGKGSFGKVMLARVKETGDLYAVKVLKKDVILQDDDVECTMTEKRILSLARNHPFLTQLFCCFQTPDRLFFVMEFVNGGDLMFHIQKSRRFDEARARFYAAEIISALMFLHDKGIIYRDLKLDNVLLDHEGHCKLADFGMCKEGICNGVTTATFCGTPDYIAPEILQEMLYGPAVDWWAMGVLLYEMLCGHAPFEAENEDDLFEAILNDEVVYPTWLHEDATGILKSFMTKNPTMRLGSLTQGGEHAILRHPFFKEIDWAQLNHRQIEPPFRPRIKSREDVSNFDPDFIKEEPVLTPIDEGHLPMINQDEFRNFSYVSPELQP
Sequence of Homeodomain-interacting protein kinase 3 (Homo sapiens) (Q9H422 whole entry, looked up): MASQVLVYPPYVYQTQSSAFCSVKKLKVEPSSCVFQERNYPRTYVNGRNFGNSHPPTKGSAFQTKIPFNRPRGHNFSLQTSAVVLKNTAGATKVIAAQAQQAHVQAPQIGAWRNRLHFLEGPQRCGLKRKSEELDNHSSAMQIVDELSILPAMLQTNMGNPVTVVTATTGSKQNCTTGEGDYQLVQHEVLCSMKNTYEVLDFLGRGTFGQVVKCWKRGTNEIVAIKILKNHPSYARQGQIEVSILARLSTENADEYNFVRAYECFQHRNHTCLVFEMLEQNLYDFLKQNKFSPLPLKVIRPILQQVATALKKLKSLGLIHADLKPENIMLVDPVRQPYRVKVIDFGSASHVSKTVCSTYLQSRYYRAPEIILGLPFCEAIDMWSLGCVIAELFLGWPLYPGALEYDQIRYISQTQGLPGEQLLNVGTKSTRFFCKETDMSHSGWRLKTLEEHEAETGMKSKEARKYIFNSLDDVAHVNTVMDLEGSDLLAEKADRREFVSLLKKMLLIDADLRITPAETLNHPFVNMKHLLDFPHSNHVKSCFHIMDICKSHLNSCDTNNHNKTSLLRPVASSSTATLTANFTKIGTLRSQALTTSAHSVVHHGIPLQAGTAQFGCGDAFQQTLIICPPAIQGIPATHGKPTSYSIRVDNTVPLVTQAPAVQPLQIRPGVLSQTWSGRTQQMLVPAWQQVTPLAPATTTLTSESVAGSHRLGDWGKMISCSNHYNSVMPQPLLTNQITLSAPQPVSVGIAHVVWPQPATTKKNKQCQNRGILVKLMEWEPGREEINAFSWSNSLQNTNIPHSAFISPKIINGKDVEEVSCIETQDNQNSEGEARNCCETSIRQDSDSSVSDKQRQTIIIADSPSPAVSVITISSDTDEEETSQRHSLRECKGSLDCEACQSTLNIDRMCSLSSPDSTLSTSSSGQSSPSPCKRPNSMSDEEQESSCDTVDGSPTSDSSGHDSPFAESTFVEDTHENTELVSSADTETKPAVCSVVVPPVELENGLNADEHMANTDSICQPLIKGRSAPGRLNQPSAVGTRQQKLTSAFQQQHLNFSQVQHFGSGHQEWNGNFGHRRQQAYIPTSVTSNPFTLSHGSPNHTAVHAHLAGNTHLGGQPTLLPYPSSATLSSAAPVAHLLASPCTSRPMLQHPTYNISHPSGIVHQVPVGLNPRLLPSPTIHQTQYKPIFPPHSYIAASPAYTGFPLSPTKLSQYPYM

| SMILES | residual activity [1] [%] | residual activity [2] [%] | residual activity [3] [%] | residual activity [4] [%] | residual activity [5] [%] | residual activity [6] [%] | residual activity [7] [%] | residual activity [8] [%] | residual activity [9] [%] | residual activity [10] [%] | residual activity [11] [%] | residual activity [12] [%] | residual activity [13] [%] | residual activity [14] [%] | residual activity [15] | residual activity [16] [%] | residual activity [17] [%] | residual activity [18] [%] | residual activity [19] [%] | residual activity [20] [%] |
| --- | --- | --- | --- | --- | --- | --- | --- | --- | --- | --- | --- | --- | --- | --- | --- | --- | --- | --- | --- | --- |
| N#Cc1c(NC(=O)c2cccc3ccccc23)sc2c1CCCC2 | 99 | 82 | 64 | 63 | 55 | 136 | 128 | 100 | 91 | 92 | 92 | 83 | 93 | – | – | – | – | – | – | – |
| O=C(c1ccccc1)c1ccc(N2CCOCC2)cc1O | – | 98 | 77 | 83 | 75 | 76 | 81 | – | 116 | 83 | 95 | – | 100 | 93 | 78% (inactive) | 73 | 96 | – | – | – |
| CCCCc1c(-c2ccc(O)cc2)[nH]c2nccnc12 | – | 34 | 12 | 64 | 23 | 131 | – | – | 96 | 77 | 83 | 59 | – | 64 | – | 83 | – | 63 | – | – |
| CCOC(=O)c1c(C)[nH]c(/C=C2\C(=O)Nc3ccccc32)c1C | – | – | – | 77 | 74 | 119 | – | – | – | – | – | – | – | 97 | – | – | – | 93 | – | – |
| O=C1NC(=O)C(c2c[nH]c3ccccc23)=C1c1c[nH]c2ccccc12 | – | – | 69 | – | 38 | 128 | – | 25 | 68 | 17 | – | 71 | – | – | 116% (inactive) | 79 | – | – | 5 | 2 |
| Nc1n[nH]c2nc3ccccc3nc12 | – | 96 | 41 | 75 | 60 | 121 | 132 | – | 89 | 68 | 83 | 69 | 87 | 88 | – | – | – | – | – | 85 |
| O=S(=O)(c1cccc2cnccc12)N1CCCNCC1 | – | 60 | 8 | – | – | – | – | – | 80 | 26 | 84 | 20 | – | – | – | – | 100 | – | – | 67 |
| O=S(=O)(NCCNC/C=C/c1ccc(Br)cc1)c1cccc2cnccc12 | – | 7 | 0 | – | 72 | – | – | 78 | 66 | 15 | – | 20 | – | – | – | – | – | – | 61 | 17 |
| O=C1Nc2ccccc2/C1=C\c1c(Cl)[nH]c2ccccc12 | – | 85 | 61 | 79 | 27 | – | – | – | – | 80 | 99 | 65 | – | 87 | – | – | – | – | 81 | 71 |
| Cn1sc(=O)n(Cc2ccccc2)c1=O | – | 77 | – | 75 | 64 | 93 | – | – | 79 | 17 | 90 | 64 | 93 | 90 | 87% (inactive) | 19 | 99 | 89 | 89 | 85 |
| O=C1NC(=O)C(c2cn(CCCn3ccnc3)c3ccccc23)=C1Nc1ccccc1 | – | – | 52 | 80 | 65 | 140 | – | 50 | 15 | 2 | – | – | – | – | – | – | – | – | 3 | 2 |
| COc1cc2nccc(Oc3ccc(NC(=O)Nc4cc(C)on4)c(Cl)c3)c2cc1OC | – | – | – | 7 | 2 | 135 | – | – | 96 | 79 | – | – | – | 6 | – | – | – | 5 | 100 | 98 |
| CSc1nc(-c2ccc(F)cc2)c(-c2ccnc(NC(C)c3ccccc3)c2)[nH]1 (centres undefined) | – | – | – | 85 | 51 | – | – | – | 87 | 73 | 97 | 44 | 94 | 86 | – | 99 | – | 102 | 101 | 72 |
| COc1cc2c(cc1OC)-c1n[nH]c(Nc3cccc(F)c3)c1C2 | – | – | – | 22 | 6 | 105 | 115 | 109 | 102 | 70 | 78 | – | 104 | 2 | – | – | 107 | 19 | – | 81 |
